Assay outcomes (PubChem BioAssay)
An excerpt weighted towards active compounds, which were near 1.9% of everything screened.
PrPC surface inh – inhibitors of human cell surface prion protein PrPC; TR-FRET read-out; 370,000 tested, 0.43% active; P04156; AID 720596; inhibition, % at 13.8 µM; in the data active = inhibition above about 24%
BJeLR viability – kills HRASV12-expressing BJeLR cells; BJeLR (HRASV12) viability, CellTiter-Glo ATP luminescence, 48 h; inhibition, % (no concentration beside the values); 300,000 tested, 0.17% active; in the data active = inhibition above about 50%; inconclusive = no clear call, values can overlap the other calls
PrP 5UTR inh – suppresses PrP 5' UTR mRNA reporter expression | cell-based PrP 5' UTR mRNA reporter, plate reader | inhibition, % (test concentration not listed) | 340,000 tested, 0.35% active | AID 488862; in the data active = inhibition above about 52%
SSB-PriA inh – inhibitors of Klebsiella pneumoniae PriA binding to SSB C-terminal tail | AlphaScreen SSBct-PriA binding, biotinylated peptide | inhibition, % at 33 µM | 430,000 tested, 0.6% active | AID 1272365; in the data active = inhibition mostly above about 37%, no sharp cut-off; inactive = mostly below about 20%
RecA splice inh – inhibitors of M. tuberculosis RecA intein splicing; inhibition, % (test concentration not listed); 290,000 tested, 0.75% active; P9WHJ3; cell-free RecA intein splicing, fluorescence; AID 2221; in the data active = inhibition above about 30%; inconclusive = no clear call, values can overlap the other calls
Target sequence (P9WHJ3 whole entry, looked up, canonical isoform): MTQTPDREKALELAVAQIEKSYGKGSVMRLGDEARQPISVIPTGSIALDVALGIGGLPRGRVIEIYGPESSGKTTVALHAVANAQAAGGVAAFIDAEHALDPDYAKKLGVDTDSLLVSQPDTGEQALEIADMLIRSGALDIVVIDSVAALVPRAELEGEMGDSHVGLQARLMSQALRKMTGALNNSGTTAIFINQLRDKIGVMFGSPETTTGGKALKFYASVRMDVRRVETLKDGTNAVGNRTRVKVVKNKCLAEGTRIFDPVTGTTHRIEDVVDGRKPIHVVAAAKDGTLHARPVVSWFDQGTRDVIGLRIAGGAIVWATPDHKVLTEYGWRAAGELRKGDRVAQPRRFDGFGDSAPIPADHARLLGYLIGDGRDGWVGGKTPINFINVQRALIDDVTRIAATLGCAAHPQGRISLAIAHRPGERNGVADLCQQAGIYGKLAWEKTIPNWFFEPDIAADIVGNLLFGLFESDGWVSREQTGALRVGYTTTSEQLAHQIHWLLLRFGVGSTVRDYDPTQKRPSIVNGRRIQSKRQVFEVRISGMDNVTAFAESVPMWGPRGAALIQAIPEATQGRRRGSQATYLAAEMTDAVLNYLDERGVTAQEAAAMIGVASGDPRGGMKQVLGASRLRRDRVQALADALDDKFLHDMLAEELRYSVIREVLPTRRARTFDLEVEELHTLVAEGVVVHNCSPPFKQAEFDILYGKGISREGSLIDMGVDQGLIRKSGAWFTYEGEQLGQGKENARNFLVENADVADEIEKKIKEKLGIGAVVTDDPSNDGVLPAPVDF
PfHsp40 yeast – restores yeast growth despite PfHsp40 toxicity; S. cerevisiae expressing PfHsp40, growth rescue, ATP luminescence; 340,000 tested, 0.68% active; growth rescue, % at 12.5 µM; AID 504582; in the data active = growth rescue above about 28%, passing the limit was not always enough; inconclusive = no clear call, values can overlap the other calls;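 note: yeast W303a lacking pdr1 and pdr3 grown in galactose medium; growth measured after three days at 30 °C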
PrP UTR cherry – prion 5' UTR mRNA inhibition, cherry-pick retest. shares compounds with PrP 5UTR inh. cell-based prion protein 5' UTR reporter, plate reader. 1,100 tested, 48% active. inhibition, % at 2.5 µM; in the data active = inhibition above about 54%; inconclusive = no clear call, values can overlap the other calls
Hits are given with their value; n = inactive; u = inconclusive; x = no result given.

SMILES | PrPC surface inh | BJeLR viability | PrP 5UTR inh | SSB-PriA inh | RecA splice inh | PfHsp40 yeast | PrP UTR cherry
C[C@@H]1O[C@@H](O[C@@H]2C=C3CCC4C(CC[C@]5(C)[C@@H](c6ccc(=O)oc6)CC[C@]45O)[C@@]3(C)CC2)[C@H](O)[C@H](O)[C@H]1O (stereo partly specified) | n | x | 94.0 | n | x | n | 94.4
O=C(Nc1ccc2c(c1)C(=O)NCC2)Nc1ccccc1Cl | x | x | x | n | x | x | x
COc1cccc(CNC(=O)c2ccc3c(c2)N(C)CCS3)c1OC | n | n | 59 | n | n | n | n
C[C@@H]1O[C@@H](O[C@@H]2C=C3CC[C@@H]4C(CC[C@]5(C)[C@@H](c6ccc(=O)oc6)CC[C@]45O)[C@@]3(C)CC2)[C@H](O)[C@H](O)[C@H]1O (stereo partly specified) | n | x | 94.0 | n | x | n | 89.7
O=c1oc2ccccc2c2oc3cc(O)c(O)cc3c12 | n | n | n | n | n | n | x
Cn1cc(/C=N/n2cnc3scc(-c4ccc(Cl)cc4)c3c2=O)c2ccccc21 | n | n | 57 | x | n | n | 91
Cc1ccc(S(=O)(=O)/C(C#N)=C/c2c(Oc3ccc(Cl)cc3)nc3c(C)cccn3c2=O)cc1 | x | n | x | x | n | x | x
COc1ccc(C(C#N)=C2C=CC(=NO)C(C)=C2Cl)cc1 | n | x | 71.3 | n | x | n | n
COCC(C)n1c(C)cc(C(=O)COC(=O)c2cccn2C)c1C (stereo unspecified) | n | x | 67 | n | x | n | u
COC(=O)C(=O)C1CCc2c(Cl)cc(OC)c(OC)c2C1=O (stereo unspecified) | n | x | 93.6 | n | x | n | n
Cc1ccc(CSc2nc3ccccc3cc2C=O)cc1 | n | n | n | n | n | n | x
Oc1ccc(CNc2ccccc2)c2cccnc12 | x | n | n | n | x | n | x
Cc1cccc(/C=N/Nc2ccc3ccccc3n2)c1 | n | n | 75 | x | n | n | 66
Cc1cc(C)c2nc(N(CCCN(C)C)C(=O)c3ccc4c(c3)OCCO4)sc2c1 | n | n | n | n | n | n | x
CC(=O)c1ccc(-c2cccs2)s1 | n | n | 69 | n | n | n | n
CCC(=O)c1ccc(Oc2nc3c(c(=O)n(C)c(=O)n3C)n2CC)cc1 | n | n | 58 | n | n | n | n
O=Nc1cc(CN2CCOCC2)c(O)c2ncccc12 | x | x | x | n | x | x | x
Cc1ccccc1C(=O)NNC(=O)C12CC3CC(CC(C3)C1)C2 | n | n | 87.8 | n | x | n | n
O=C(CCc1cc(Br)ccc1OC(F)F)NC1CCN(c2ccccn2)C1 (stereo unspecified) | x | x | x | n | x | x | x
C[C@](O)(CNS(=O)(=O)c1cccs1)c1ccco1 | x | x | x | n | x | x | x
COc1ccc(NC(=O)COc2ccc(C=Nn3c(C)nnc3C)cc2OC)cc1 | x | x | x | n | x | x | x
O=C(O)CN1C(=O)/C(=C/c2ccc(N3CCCCC3)o2)SC1=S | n | n | n | n | n | n | x
C[C@@]12C(=O)N(c3ccc(F)cc3)C(=O)N1[C@@H]1c3ccccc3OC[C@@H]1[C@H]2c1ccccc1 | n | n | n | n | n | n | x
CCN(CC)c1ccc(C(=C2C=CC(=[N+](CC)CC)C=C2)c2ccc(N(CC)CC)cc2)cc1 | n | x | 52 | n | x | n | u
COc1ccc(OC)c(-c2nnc3n2N=C(c2ccc(OC)c(OCC4CC4)c2)CS3)c1 | x | x | 67.3 | n | x | n | 93.1
SMILES | PrPC surface inh | BJeLR viability | PrP 5UTR inh | SSB-PriA inh | RecA splice inh | PfHsp40 yeast | PrP UTR cherry
Cc1ccc2nc(NC(=O)c3ccco3)sc2c1 | n | n | 59.3 | n | n | n | n
N#Cc1nc(COc2ccccc2F)oc1N1CCCCCC1 | n | x | n | n | x | n | x
CC(=O)NCCc1ccc(C(=O)COC(=O)C2CCCCC2)cc1 | n | x | 72 | n | x | n | n
CC(C)C(C(=O)NCc1ccco1)N(CC1CCCO1)C(=O)CNS(=O)(=O)c1ccccc1 (stereo unspecified) | n | n | 68 | n | n | n | n
Brc1ccc(C=NNc2ccc3ccccc3n2)cc1 | x | x | x | n | x | x | x
COc1ccc(/C=C2\SC(=S)N(CCCC(=O)NNC(=O)c3ccccc3O)C2=O)cc1 | n | n | 60 | n | n | n | 74
Cn1cc(S(=O)(=O)NCC2(c3cccs3)CCCC2)cn1 | x | x | x | n | x | x | x
O=C(CSc1cn(CCNC(=O)c2ccc3ccccc3c2)c2ccccc12)NCc1ccco1 | n | n | 58 | n | n | n | n
CC(C)CC(NC(=O)C1CCC(C)CC1)C(=O)NCCN1CCOCC1 (stereo unspecified) | n | n | n | n | n | n | x
CC(C)c1ccc2oc(-c3cc(N)ccc3O)nc2c1 | n | n | 63.3 | n | n | n | n
COc1ccccc1-n1ncc2c(C(C)C)n[nH]c(=S)c21 | x | x | x | n | x | x | x
CN1CCN(Cc2cc(COCc3ccccc3)c3cccnc3c2O)CC1 | n | n | n | n | x | n | x
COc1cccc(NC(=O)CCSc2cc(C)c3ccccc3n2)c1 | x | x | x | n | x | x | x
COc1ccc(C2=Nn3c(nnc3-c3ccccc3OC)SC2)cc1OC1CCOC1 (stereo unspecified) | n | x | 80.8 | n | x | n | 82.9
O=S(=O)(NCCc1ccccc1)c1ccc(F)cc1Br | n | x | 53 | n | x | n | n
O=C(O)Cc1sc(Nc2ccccc2)nc1-c1ccc(Cl)cc1 | n | n | 57 | n | n | n | n
Cc1[nH]nc2c1C(C(C)C)C(C#N)=C(N)O2 (stereo unspecified) | n | n | n | n | x | n | x
O=C(COc1ccccc1Cl)Nc1ccc(CN2CCCCC2)cc1 | n | n | 66 | n | n | n | n
O=C(CSc1ccc(NC(=O)c2cccs2)nn1)Nc1ccccc1C(F)(F)F | x | x | x | n | x | x | x
Cn1cccc(C(=O)N2Cc3cnc(N4CCOCC4)nc3C2)c1=O | x | x | x | n | x | x | x
COc1cc(-c2noc(C)c2/C=C/c2ccc(OC(C)=O)cc2)cc(OC)c1OC | n | n | 63.6 | n | n | n | 84.7
Cc1ccccc1OCC(=O)NNC(=O)C1CCN(c2ncnc3sc(C)c(C)c23)CC1 | n | n | n | n | n | n | x
CCN(C[C@H]1N[C@@](Cc2ccccc2)(C(=O)OC)[C@H]2C(=O)N(C)C(=O)[C@@H]12)S(=O)(=O)c1ccc(C(C)(C)C)cc1 | n | x | 60 | n | x | n | n
O=C1CCSCC(C(=O)NCc2ccccc2Cl)N1 (stereo unspecified) | x | x | x | n | x | x | x
Cc1ccccc1C(=O)N1CCC(C(=O)Nc2nccs2)CC1 | n | n | 88 | n | n | n | n
O=C(CNS(=O)(=O)c1ccc(F)cc1)N1CCOC(c2ccccc2)C1 (stereo unspecified) | x | x | x | n | x | x | x
Cc1c2c(=O)n(-c3nc4ccccc4s3)nc-2cc(O)n1Cc1ccccc1 | x | x | 64.8 | n | x | n | n
